The supplement of paper PMC10849652
Of roughly 8,800 targets only a part is listed; those with a hit were picked by preference. About 0.5% of all pairs of compound and target were hits.

Compound: C1=CC=C(C=C1)[C@H](COC2=CC3=C(C=C2)NC(=O)N3)NC(=O)C4=CC=CN(C4=O)CC5=CC(=C(C=C5)F)F
Experiment: log2 fold change, soluble protein after heating vs DMSO (PISA); higher = thermal stabilisation; K562 lysate, 10 uM; active = over 0.2 and 3.5 SD of the protein, either way, in both replicates (recomputed)
Outline: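 A 30 min treatment with 10 μM compound was applied to crude K562 extract at 1 mg/mL protein in PBS pH 7.4 with 1 mM MgCl2. Heating for 3 min spanned 48°C-58°C, after which aliquots were pooled, adjusted to 0.5% NP-40 at 4°C and spun at 21,000xg for 90 min. TMTpro 16plex LC-MS/MS of the supernatant, with channel sums equalised, gave values recorded as log-two fold change in thermal stability against solvent controls, from duplicates.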

UniProt Q16576, sequence (Q16576 whole entry, looked up): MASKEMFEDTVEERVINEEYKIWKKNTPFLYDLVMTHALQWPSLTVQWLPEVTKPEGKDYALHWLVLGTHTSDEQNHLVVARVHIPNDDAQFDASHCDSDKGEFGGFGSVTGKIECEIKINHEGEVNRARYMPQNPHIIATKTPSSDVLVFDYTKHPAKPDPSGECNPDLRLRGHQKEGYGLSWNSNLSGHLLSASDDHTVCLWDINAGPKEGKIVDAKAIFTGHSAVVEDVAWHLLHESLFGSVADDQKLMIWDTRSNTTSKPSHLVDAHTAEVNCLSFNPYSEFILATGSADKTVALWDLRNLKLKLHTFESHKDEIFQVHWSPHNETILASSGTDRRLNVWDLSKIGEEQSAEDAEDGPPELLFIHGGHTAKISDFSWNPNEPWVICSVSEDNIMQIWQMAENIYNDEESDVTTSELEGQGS
UniProt O43502, sequence (O43502 whole entry, looked up): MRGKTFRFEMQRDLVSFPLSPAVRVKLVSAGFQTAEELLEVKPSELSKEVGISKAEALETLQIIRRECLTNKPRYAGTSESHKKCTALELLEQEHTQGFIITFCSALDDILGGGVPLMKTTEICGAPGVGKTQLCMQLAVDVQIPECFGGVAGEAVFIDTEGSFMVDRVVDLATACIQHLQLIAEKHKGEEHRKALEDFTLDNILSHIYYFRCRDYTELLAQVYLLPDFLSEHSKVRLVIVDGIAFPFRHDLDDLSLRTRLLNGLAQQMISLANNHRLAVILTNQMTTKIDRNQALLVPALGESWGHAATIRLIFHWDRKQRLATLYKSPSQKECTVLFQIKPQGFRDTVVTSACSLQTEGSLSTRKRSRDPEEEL
UniProt Q6UVJ0, sequence (Q6UVJ0 whole entry, looked up): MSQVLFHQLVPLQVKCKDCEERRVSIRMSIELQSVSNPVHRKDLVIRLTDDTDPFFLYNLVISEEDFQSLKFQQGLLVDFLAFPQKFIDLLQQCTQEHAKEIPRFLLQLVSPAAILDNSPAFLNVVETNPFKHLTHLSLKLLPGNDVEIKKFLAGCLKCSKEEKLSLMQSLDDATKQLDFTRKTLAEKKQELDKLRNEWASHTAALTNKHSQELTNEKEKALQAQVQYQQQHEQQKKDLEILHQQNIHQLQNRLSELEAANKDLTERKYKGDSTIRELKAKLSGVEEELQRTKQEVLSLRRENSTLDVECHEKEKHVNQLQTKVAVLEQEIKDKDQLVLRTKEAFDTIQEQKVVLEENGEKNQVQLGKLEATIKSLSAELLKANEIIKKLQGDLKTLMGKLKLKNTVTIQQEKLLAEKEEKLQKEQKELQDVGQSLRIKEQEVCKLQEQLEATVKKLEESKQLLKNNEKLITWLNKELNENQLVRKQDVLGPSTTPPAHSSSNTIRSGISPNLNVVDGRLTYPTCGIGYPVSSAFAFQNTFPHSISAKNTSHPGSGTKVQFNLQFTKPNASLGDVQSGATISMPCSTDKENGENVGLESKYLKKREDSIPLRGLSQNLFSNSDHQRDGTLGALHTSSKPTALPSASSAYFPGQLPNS
UniProt P53611, sequence (P53611 whole entry, looked up): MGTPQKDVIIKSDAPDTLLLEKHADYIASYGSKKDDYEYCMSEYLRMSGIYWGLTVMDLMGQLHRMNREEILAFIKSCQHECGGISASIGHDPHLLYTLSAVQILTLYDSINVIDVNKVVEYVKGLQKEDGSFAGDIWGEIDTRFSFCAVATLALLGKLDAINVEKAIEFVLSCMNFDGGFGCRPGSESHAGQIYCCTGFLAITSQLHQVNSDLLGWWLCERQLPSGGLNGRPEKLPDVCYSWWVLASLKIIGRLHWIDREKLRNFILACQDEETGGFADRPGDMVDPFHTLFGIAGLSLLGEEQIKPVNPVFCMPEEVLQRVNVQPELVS
UniProt Q13530, sequence (Q13530 whole entry, looked up): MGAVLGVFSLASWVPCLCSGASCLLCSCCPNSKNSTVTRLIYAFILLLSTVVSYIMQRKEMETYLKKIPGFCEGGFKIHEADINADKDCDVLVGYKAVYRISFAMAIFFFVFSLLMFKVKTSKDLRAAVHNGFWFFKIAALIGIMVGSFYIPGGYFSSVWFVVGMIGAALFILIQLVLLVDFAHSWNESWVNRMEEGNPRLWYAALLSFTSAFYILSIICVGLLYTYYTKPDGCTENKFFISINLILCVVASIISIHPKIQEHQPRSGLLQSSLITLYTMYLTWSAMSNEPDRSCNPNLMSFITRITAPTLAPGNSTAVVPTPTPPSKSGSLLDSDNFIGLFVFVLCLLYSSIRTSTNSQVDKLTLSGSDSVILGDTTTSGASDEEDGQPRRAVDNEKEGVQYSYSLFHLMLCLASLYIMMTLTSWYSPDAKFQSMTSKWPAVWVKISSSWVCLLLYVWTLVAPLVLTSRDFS
UniProt Q9NVW2, sequence (Q9NVW2 whole entry, looked up): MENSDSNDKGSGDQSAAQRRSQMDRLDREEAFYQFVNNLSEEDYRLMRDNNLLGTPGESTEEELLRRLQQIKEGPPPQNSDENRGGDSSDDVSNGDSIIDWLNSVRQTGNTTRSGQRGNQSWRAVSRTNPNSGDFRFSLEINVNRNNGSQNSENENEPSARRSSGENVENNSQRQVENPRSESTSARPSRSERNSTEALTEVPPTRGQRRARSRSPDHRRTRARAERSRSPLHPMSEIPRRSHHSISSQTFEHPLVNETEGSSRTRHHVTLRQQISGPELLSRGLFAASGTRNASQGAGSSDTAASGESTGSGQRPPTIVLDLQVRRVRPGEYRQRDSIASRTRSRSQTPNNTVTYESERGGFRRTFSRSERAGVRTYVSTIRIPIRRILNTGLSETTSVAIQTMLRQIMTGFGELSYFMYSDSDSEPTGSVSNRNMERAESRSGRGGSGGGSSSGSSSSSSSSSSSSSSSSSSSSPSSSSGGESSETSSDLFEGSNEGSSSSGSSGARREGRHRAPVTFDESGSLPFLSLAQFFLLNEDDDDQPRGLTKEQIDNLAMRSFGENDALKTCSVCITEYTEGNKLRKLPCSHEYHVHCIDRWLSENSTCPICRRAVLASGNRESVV
UniProt Q9H1K0, sequence (Q9H1K0 whole entry, looked up): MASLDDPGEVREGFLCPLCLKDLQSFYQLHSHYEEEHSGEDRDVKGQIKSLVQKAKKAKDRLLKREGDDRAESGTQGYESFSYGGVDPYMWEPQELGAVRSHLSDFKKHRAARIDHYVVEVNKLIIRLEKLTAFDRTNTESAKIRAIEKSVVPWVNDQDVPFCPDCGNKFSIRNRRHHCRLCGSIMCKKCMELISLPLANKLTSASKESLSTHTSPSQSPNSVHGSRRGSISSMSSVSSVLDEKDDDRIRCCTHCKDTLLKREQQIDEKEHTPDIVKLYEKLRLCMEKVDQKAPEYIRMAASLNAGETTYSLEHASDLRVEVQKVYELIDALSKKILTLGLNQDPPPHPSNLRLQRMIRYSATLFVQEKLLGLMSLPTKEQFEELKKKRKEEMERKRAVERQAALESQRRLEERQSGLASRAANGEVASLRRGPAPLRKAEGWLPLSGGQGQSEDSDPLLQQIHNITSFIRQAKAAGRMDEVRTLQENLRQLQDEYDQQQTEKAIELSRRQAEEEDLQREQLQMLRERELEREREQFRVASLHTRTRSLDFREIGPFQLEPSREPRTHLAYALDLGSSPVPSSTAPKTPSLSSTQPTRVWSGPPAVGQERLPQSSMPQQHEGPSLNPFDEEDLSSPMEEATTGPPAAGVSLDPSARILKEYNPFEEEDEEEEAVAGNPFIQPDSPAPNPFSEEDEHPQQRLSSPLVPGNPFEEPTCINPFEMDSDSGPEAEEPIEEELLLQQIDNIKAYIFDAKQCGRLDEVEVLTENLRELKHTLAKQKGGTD
UniProt P35241, sequence (P35241 whole entry, looked up): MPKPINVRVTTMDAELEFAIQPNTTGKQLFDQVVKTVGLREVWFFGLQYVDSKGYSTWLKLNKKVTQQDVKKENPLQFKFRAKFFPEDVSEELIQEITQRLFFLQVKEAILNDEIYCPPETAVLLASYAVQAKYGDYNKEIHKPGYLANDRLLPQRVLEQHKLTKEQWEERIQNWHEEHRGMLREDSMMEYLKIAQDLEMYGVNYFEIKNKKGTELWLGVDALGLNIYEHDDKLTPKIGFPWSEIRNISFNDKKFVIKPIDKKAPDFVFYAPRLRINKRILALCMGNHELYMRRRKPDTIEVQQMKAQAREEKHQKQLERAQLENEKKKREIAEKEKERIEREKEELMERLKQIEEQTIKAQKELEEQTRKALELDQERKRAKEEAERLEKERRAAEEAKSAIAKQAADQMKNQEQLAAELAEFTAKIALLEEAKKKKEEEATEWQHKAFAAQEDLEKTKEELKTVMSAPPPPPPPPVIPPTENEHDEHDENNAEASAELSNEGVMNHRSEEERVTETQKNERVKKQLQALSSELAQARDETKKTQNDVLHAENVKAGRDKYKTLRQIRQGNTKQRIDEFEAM
UniProt O00767, sequence (O00767 whole entry, looked up): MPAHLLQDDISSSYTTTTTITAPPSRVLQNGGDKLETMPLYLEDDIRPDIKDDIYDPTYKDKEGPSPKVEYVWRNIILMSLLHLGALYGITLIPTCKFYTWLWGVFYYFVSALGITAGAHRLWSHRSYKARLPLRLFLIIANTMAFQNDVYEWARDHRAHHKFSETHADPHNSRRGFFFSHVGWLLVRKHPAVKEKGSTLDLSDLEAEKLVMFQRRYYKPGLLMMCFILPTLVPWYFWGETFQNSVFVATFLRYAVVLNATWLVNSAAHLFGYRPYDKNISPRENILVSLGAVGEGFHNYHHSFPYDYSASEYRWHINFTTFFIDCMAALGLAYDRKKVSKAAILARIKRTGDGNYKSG
UniProt Q5TBB1, sequence (Q5TBB1 whole entry, looked up): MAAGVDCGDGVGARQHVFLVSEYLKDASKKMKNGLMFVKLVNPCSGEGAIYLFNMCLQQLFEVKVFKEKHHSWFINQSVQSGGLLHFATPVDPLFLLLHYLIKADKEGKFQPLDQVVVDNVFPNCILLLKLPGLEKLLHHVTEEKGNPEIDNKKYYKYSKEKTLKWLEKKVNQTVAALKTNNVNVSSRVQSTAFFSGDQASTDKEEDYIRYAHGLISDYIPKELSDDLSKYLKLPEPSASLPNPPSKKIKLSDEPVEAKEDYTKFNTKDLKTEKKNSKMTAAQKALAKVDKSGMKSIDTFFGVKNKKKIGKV

Row | Target | log2 fold change
1 | RNASEH2B (UniProt Q5TBB1) | 0.056 (inactive)
2 | RARS (UniProt P54136) | -0.014 (inactive)
3 | RDH10 (UniProt Q8IZV5) | 0.147 (inactive)
4 | RDX (UniProt P35241) | -0.029 (inactive)
5 | RABGGTB (UniProt P53611) | -0.102 (inactive)
6 | SCO2 (UniProt O43819) | 0.026 (inactive)
7 | RAD51C (UniProt O43502) | -0.028 (inactive)
8 | SASS6 (UniProt Q6UVJ0) | -0.01 (inactive)
9 | RIOK3 (UniProt O14730) | 0.002 (inactive)
10 | RPS26P11 (UniProt Q5JNZ5) | -0.001 (inactive)
11 | SCCPDH (UniProt Q8NBX0) | 0.165 (inactive)
12 | SERINC3 (UniProt Q13530) | 0.109 (inactive)
13 | RAB5IF isoform 5 (UniProt Q9BUV8) | 0.01 (inactive)
14 | RBBP7 isoform 2 (UniProt Q16576) | -0.012 (inactive)
15 | SCD (UniProt O00767) | -0.016 (inactive)
16 | RBSN (UniProt Q9H1K0) | 0.031 (inactive)

Row | Target | log2 fold change
17 | SCML2 (UniProt Q9UQR0) | -0.036 (inactive)
18 | RAP1B (UniProt P61224) | 0.006 (inactive)
19 | RFC2 (UniProt P35250) | -0.009 (inactive)
20 | SEC24D isoform 2 (UniProt O94855) | -0.003 (inactive)
21 | RASA2 (UniProt Q15283) | -0.07 (inactive)
22 | RECQL5 (UniProt O94762) | -0.081 (inactive)
23 | RBBP7 (UniProt Q16576) | -0.029 (inactive)
24 | SEH1L isoform 1 (UniProt Q96EE3) | 0.016 (inactive)
25 | RBMX (UniProt P38159) | 0.089 (inactive)
26 | RNF170 (UniProt Q96K19) | -0.097 (inactive)
27 | RFC3 (UniProt P40938) | -0.032 (inactive)
28 | RPL37A (UniProt P61513) | -0.009 (inactive)
29 | RAB21 (UniProt Q9UL25) | -0.086 (inactive)
30 | RALGAPB (UniProt Q86X10) | 0.029 (inactive)
31 | RLIM (UniProt Q9NVW2) | 0.049 (inactive)
32 | RNF181 (UniProt Q9P0P0) | 0.03 (inactive)
